# Test results: PubChem BioAssay (NCATS)
# Records with an inconclusive call do not appear. A call without a number means that no potency is given here. Activity calls are given as the source filed them. Calls come from the whole dose curve; as a rule, active = well fitted curve in the direction sought with a large enough effect; inconclusive = small, poorly fitted or top-dose-only effect, or another doubt; inactive = no such curve, though single readings can be large; an effect the other way counts as inactive or inconclusive.
# Legend:
# [1] = qHTS of pediatric cancer cell lines to identify multiple opportunities for drug repurposing: Primary screen for Rh30 cells (AID 1347107); settings: Rh30 rhabdomyosarcoma viability, CellTiter-Glo luminescence, 48 h; series mostly up to 46 µM; note: nearly all actives have a fitted effect of over 75% in size; note: potency is the fitted concentration of half-maximal effect
# Outline: (§1)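 Viability after 48 h compound treatment at 37C, 500-1,000 cells/well, read as ATP luminescence with CellTiter-Glo. Primary screens used 11-point (MIPE, 0.78 nM-46 µM) or 8-point (NPC, 0.59 nM-46 µM) final concentrations; follow-up screens used 11-point dilutions.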
# [2] = qHTS of pediatric cancer cell lines to identify multiple opportunities for drug repurposing: Primary screen for Rh41 cells (AID 1347108); settings: Rh41 rhabdomyosarcoma viability, CellTiter-Glo luminescence, 48 h; series mostly up to 46 µM; note: nearly all actives have a fitted effect of over 70% in size; note: potency is the fitted concentration of half-maximal effect
# Outline: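 500-1,000 cells/well; 5 h pre-incubation 37 °C/5% CO2; compound pinned; 48 h; CellTiter-Glo, 15 min RT; luminescence. MIPE 11-pt from 0.78 nM, NPC 8-pt from 0.59 nM final. Bortezomib 2.3 µM final as positive control.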
# [3] = qHTS of pediatric cancer cell lines to identify multiple opportunities for drug repurposing: Primary screen for control Hh wild type fibroblast cells (AID 1347106); settings: Hh wild-type fibroblast viability, CellTiter-Glo luminescence, 48 h; series mostly up to 46 µM;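 note: a drop in luminescence marks cytotoxicity and a rise apparent proliferation; nearly all actives have a fitted effect of over 55% in size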
# Outline: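 Cells (500-1,000/well) in growth media were settled 5 h at 37 degrees C, then given compounds for 48 h. Viability was read as CellTiter-Glo luminescence. Primary runs used MIPE at 11 points (0.78 nM-46 µM) and NPC at 8 points (0.59 nM-46 µM); follow-ups used 11 points.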
# [4] = qHTS of pediatric cancer cell lines to identify multiple opportunities for drug repurposing: Confirmatory screen for NB1643 cells (AID 1347109); settings: NB1643 neuroblastoma cell viability; series mostly up to 95.5 µM; note: potency is the fitted concentration of half-maximal effect; nearly all actives have a fitted effect of over 45% in size
# Outline: as §1
# [5] = qHTS of pediatric cancer cell lines to identify multiple opportunities for drug repurposing: Confirmatory screen for A673 cells (AID 1347110); settings: A673 Ewing sarcoma cell viability; note: potency is the fitted concentration of half-maximal effect; nearly all actives have a fitted effect of over 65% in size
# Outline: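 Forty-eight-hour viability assay. Follow-up compounds ran at 11-point dilutions; positive control bortezomib at 2.3 uM final, neutral control DMSO.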
# [6] = qHTS of pediatric cancer cell lines to identify multiple opportunities for drug repurposing: Confirmatory screen for SK-N-MC cells (AID 1347111); settings: SK-N-MC cell viability;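 note: potency is the fitted concentration of half-maximal effect; cells exposed to compound for 48 h before the readout; nearly all actives have a fitted effect of over 70% in size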
# Outline: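 SK-N-MC cells at 500-1,000 cells/well in growth media were pre-incubated 5 h, then exposed to compounds at 11-point dilutions for 48 h at 37 degrees C, 5% CO2. Viability was read as CellTiter-Glo luminescence.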
# [7] = qHTS of pediatric cancer cell lines to identify multiple opportunities for drug repurposing: Confirmatory screen for BT-12 cells (AID 1347112); settings: BT-12 rhabdoid tumor cells, viability; series mostly up to 95.5 µM; note: potency is the fitted concentration of half-maximal effect; nearly all actives have a fitted effect of over 55% in size
# Outline: as §1
# [8] = qHTS of pediatric cancer cell lines to identify multiple opportunities for drug repurposing: Confirmatory screen for LAN-5 cells (AID 1347113); settings: LAN-5 neuroblastoma cell viability; series mostly up to 95.5 µM; note: potency is the fitted concentration of half-maximal effect; nearly all actives have a fitted effect of over 65% in size
# Outline: as §1
# [9] = qHTS of pediatric cancer cell lines to identify multiple opportunities for drug repurposing: Confirmatory screen for DAOY cells (AID 1347114); settings: DAOY medulloblastoma cells viability, cytotoxicity qHTS; series mostly up to 97.2 µM; note: nearly all actives have a fitted effect of over 65% in size; note: potency is the fitted concentration of half-maximal effect
# Outline: (§2)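 Viability measured as metabolically active cells via CellTiter-Glo luminescence following 48 hours of compound exposure, 11-point dilutions in confirmatory testing. 500-1,000 cells/well plated 5 hours before dosing; controls were DMSO and 2.3 µM bortezomib.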
# [10] = qHTS of pediatric cancer cell lines to identify multiple opportunities for drug repurposing: Confirmatory screen for NB-EBc1 cells (AID 1347115); settings: NB-EBc1 neuroblastoma cells, viability (cytotoxicity); series mostly up to 95.5 µM; note: nearly all actives have a fitted effect of over 45% in size; note: potency is the fitted concentration of half-maximal effect
# Outline: as §1
# [11] = qHTS of pediatric cancer cell lines to identify multiple opportunities for drug repurposing: Confirmatory screen for SJ-GBM2 cells (AID 1347116); settings: SJ-GBM2 glioblastoma cells, viability; series mostly up to 97.2 µM; note: potency is the fitted concentration of half-maximal effect; nearly all actives have a fitted effect of over 60% in size
# Outline: as §2
# [12] = qHTS of pediatric cancer cell lines to identify multiple opportunities for drug repurposing: Confirmatory screen for BT-37 cells (AID 1347117); settings: BT-37 pediatric cancer cells, viability; note: potency is the fitted concentration of half-maximal effect; nearly all actives have a fitted effect of over 55% in size
# Outline: as §1
# [13] = qHTS of pediatric cancer cell lines to identify multiple opportunities for drug repurposing: Confirmatory screen for TC32 cells (AID 1347118); settings: TC32 Ewing sarcoma cells viability qHTS; note: potency is the fitted concentration of half-maximal effect; nearly all actives have a fitted effect of over 65% in size
# Outline: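 Luminescent CellTiter-Glo read-out of metabolically active TC32 cells after 48 h compound exposure. Primary: MIPE 11-point, 0.78 nM–46 µM; NPC 8-point, 0.59 nM–46 µM. Confirmatory: 11-point dilutions.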
# [14] = qHTS of pediatric cancer cell lines to identify multiple opportunities for drug repurposing: Confirmatory screen for MG 63 (6-TG R) cells (AID 1347119); settings: MG-63 (6-TG resistant) osteosarcoma viability; series mostly up to 95.5 µM; note: potency is the fitted concentration of half-maximal effect; nearly all actives have a fitted effect of over 55% in size
# Outline: as §1
# [15] = qHTS of pediatric cancer cell lines to identify multiple opportunities for drug repurposing: Confirmatory screen for U-2 OS cells (AID 1347122); settings: U-2 OS osteosarcoma cell viability; series mostly up to 45.9 µM; note: nearly all actives have a fitted effect of over 65% in size; note: potency is the fitted concentration of half-maximal effect
# Outline: as §1
# [16] = qHTS of pediatric cancer cell lines to identify multiple opportunities for drug repurposing: Confirmatory screen for Rh41 cells (AID 1347123); settings: Rh41 rhabdomyosarcoma cells, viability/cytotoxicity qHTS; series mostly up to 97.2 µM; note: nearly all actives have a fitted effect of over 60% in size; note: potency is the fitted concentration of half-maximal effect
# Outline: as §1
# [17] = qHTS of pediatric cancer cell lines to identify multiple opportunities for drug repurposing: Confirmatory screen for RD cells (AID 1347124); settings: RD rhabdomyosarcoma cell viability; series mostly up to 97.2 µM
# Outline: as §1
# [18] = qHTS of pediatric cancer cell lines to identify multiple opportunities for drug repurposing: Confirmatory screen for Rh18 cells (AID 1347125); settings: Rh18 rhabdomyosarcoma cells, viability; series mostly up to 45.9 µM
# Outline: as §1
# [19] = qHTS of pediatric cancer cell lines to identify multiple opportunities for drug repurposing: Confirmatory screen for Rh30 cells (AID 1347126); settings: Rh30 rhabdomyosarcoma cell viability; series mostly up to 97.2 µM
# Outline: as §1
# [20] = qHTS of pediatric cancer cell lines to identify multiple opportunities for drug repurposing: Confirmatory screen for control Hh wild type fibroblast cells (AID 1347121); settings: viability qHTS; series mostly up to 45.9 µM; note: nearly all actives have a fitted effect of over 70% in size
# Outline: as §1
compound,measurement,setting,value
c1ccc2sc(SSc3nc4ccccc4s3)nc2c1,Potency,[1],inactive
same,Potency,[2],inactive
O=Cc1ccc(O)c(O)c1O,Potency,[1],inactive
same,Potency,[2],inactive
NCCO,Potency,[3],inactive
same,Potency,[1],inactive
same,Potency,[2],inactive
CC(N)C(=O)OC(C)(C)Cc1ccc(Cl)cc1 (configuration not stated),Potency,[3],inactive
same,Potency,[1],inactive
same,Potency,[2],inactive
Cc1[nH]cnc1CN1CCc2c(c3ccccc3n2C)C1=O,Potency,[3],inactive
same,Potency,[1],inactive
same,Potency,[2],inactive
Clc1ccccc1-c1nc(-c2ccncc2)no1,Potency,[3],inactive
same,Potency,[1],inactive
same,Potency,[2],inactive
Cc1c(C(=O)O)c(O)cc2c1C(=O)c1c(O)c([C@@H]3O[C@H](CO)[C@@H](O)[C@H](O)[C@H]3O)c(O)c(O)c1C2=O,Potency,[1],inactive
COC(=O)c1nc(Cl)c(Cl)nc1N,Potency,[3],inactive
same,Potency,[1],21100 nM (active)
same,Potency,[2],3760 nM (active)
same,Potency,[4],3690 nM (active)
same,Potency,[5],293 nM (active)
same,Potency,[6],1170 nM (active)
same,Potency,[7],2080 nM (active)
same,Potency,[8],3290 nM (active)
same,Potency,[9],1650 nM (active)
same,Potency,[10],16500 nM (active)
same,Potency,[11],2080 nM (active)
same,Potency,[12],1470 nM (active)
same,Potency,[13],2330 nM (active)
same,Potency,[14],2930 nM (active)
same,Potency,[15],2610 nM (active)
same,Potency,[16],1310 nM (active)
same,Potency,[17],2610 nM (active)
same,Potency,[18],20800 nM (active)
same,Potency,[19],16500 nM (active)
NC(=O)C(c1ccccc1)(c1ccccc1)[C@@H]1CCN(CCc2ccc3c(c2)CCO3)C1,Potency,[3],inactive
same,Potency,[1],inactive
same,Potency,[2],inactive
Cc1c(N)c(=O)n(-c2ccccc2)n1C,Potency,[1],inactive
same,Potency,[2],inactive
O=C(CCN1CCN(CCO)CC1)N1c2ccccc2Sc2ccc(C(F)(F)F)cc21,Potency,[3],inactive
same,Potency,[1],inactive
same,Potency,[2],inactive
C/C(=N\O)c1ccc(OCC(=O)N2CCCCC2)cc1,Potency,[1],inactive
same,Potency,[2],inactive
Cc1ccc(O)c(-n2nc3ccccc3n2)c1,Potency,[3],inactive
same,Potency,[1],inactive
same,Potency,[2],inactive
CC(C)(C)c1nnc(NS(=O)(=O)c2ccc(N)cc2)s1,Potency,[1],inactive
same,Potency,[2],inactive
CCCSc1ccc2nc(NC(=O)OC)[nH]c2c1,Potency,[3],inactive
same,Potency,[1],inactive
same,Potency,[4],2000 nM (active)
same,Potency,[5],2000 nM (active)
same,Potency,[6],1580 nM (active)
same,Potency,[7],25100 nM (active)
same,Potency,[8],8910 nM (active)
same,Potency,[9],1260 nM (active)
same,Potency,[12],3980 nM (active)
same,Potency,[13],355 nM (active)
same,Potency,[14],1260 nM (active)
same,Potency,[20],inactive
same,Potency,[15],1000 nM (active)
same,Potency,[16],1120 nM (active)
same,Potency,[17],2510 nM (active)
CCOC(=O)c1ccccc1O,Potency,[3],inactive
same,Potency,[1],inactive
same,Potency,[2],inactive
same,Potency,[4],14700 nM (active)
same,Potency,[5],3290 nM (active)
same,Potency,[6],1650 nM (active)
same,Potency,[9],inactive
same,Potency,[10],inactive
same,Potency,[13],1470 nM (active)
same,Potency,[20],inactive
same,Potency,[15],inactive
same,Potency,[16],inactive
COc1ccc(-c2cc(=S)ss2)cc1,Potency,[1],inactive
same,Potency,[2],inactive
COC(=O)C1=C(C)NC(C)=C(C(=O)OCC(C)=O)C1c1ccccc1[N+](=O)[O-] (configuration not stated),Potency,[1],inactive
same,Potency,[2],inactive
CCCCCCCCCCCC(=O)[O][Sn]([CH2]CCC)([CH2]CCC)[O]C(=O)CCCCCCCCCCC,Potency,[1],inactive
same,Potency,[2],inactive
CCCC(=O)OC[C@@H](OC(=O)CCC)[C@@H](OC(=O)CCC)[C@H](Cn1c2nc(=O)[nH]c(=O)c-2nc2cc(C)c(C)cc21)OC(=O)CCC,Potency,[1],inactive
CC(=O)SCC(CC(=O)c1ccc(C)cc1)C(=O)O (configuration not stated),Potency,[3],inactive
same,Potency,[1],inactive
same,Potency,[2],inactive
C#CC1(O)CC[C@H]2[C@@H]3CCC4=CCCC[C@@H]4[C@H]3CC[C@@]21C (some centres not stated),Potency,[1],inactive
same,Potency,[2],inactive
Nc1ccc([N+](=O)[O-])cc1O,Potency,[15],inactive
Oc1c(Br)cc(Br)c2cccnc12,Potency,[15],14700 nM (active)
